About 2,000 (36%) of roughly 5,500 compounds were called active. About 18% were inconclusive and are not listed. Cut-off read from the data, not from the text of the source: active = normalized growth mostly below about 0.91 (no sharp cut-off); inconclusive = no clear call, values can overlap the other calls; inactive = mostly above about 0.92. The list shows a part of the results.
Test: chemical genetic growth profiling, strain panel (AID 1159580);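 note: tested at 20 µM; growth read once vehicle control cultures reached saturation at 30 °C; 1 = growth at the plate median or of vehicle wells; lower values mean less growth of the strain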
Details: growth OD
[1] = S. cerevisiae deletion strains, locus YHR030C, strain SLT2, stronger effect = lower value
[2] = S. cerevisiae deletion strains, locus YJL187C, strain SWE1, stronger effect = lower value

Measured: normalized growth

CC(C)[C@H](N)C(=O)OCCOCn1cnc2c(=O)[nH]c(N)nc21
inactive: S. cerevisiae deletion strains, locus YAL021C, strain ccr4, stronger effect = lower value 1.06 | S. cerevisiae deletion strains, locus YAL026C, strain drs2, stronger effect = lower value 1.02 | S. cerevisiae deletion strains, locus YAL030W, strain snc1, stronger effect = lower value 1.03 | S. cerevisiae deletion strains, locus YBL061C, strain skt5, stronger effect = lower value 1.02 | S. cerevisiae deletion strains, locus YBR009C, strain hhf1, stronger effect = lower value 0.961 | S. cerevisiae deletion strains, locus YBR023C, strain chs3, stronger effect = lower value 1.02 | S. cerevisiae deletion strains, locus YBR171W, strain sec66, stronger effect = lower value 1.01 | S. cerevisiae deletion strains, locus YBR231C, strain swc5, stronger effect = lower value 0.934 | S. cerevisiae deletion strains, locus YBR279W, strain paf1, stronger effect = lower value 1.02 | S. cerevisiae deletion strains, locus YCL011C, strain gbp2, stronger effect = lower value 1.01 | S. cerevisiae deletion strains, locus YCL016C, strain dcc1, stronger effect = lower value 1.05 | S. cerevisiae deletion strains, locus YCL069W, strain vba3, stronger effect = lower value 1 | S. cerevisiae deletion strains, locus YCR088W, strain abp1, stronger effect = lower value 1.02 | S. cerevisiae deletion strains, locus YDL005C, strain med2, stronger effect = lower value 1.02 | S. cerevisiae deletion strains, locus YDL040C, strain nat1, stronger effect = lower value 0.998 | S. cerevisiae deletion strains, locus YDR001C, strain nth1, stronger effect = lower value 1.01 | S. cerevisiae deletion strains, locus YDR069C, strain doa4, stronger effect = lower value 1 | S. cerevisiae deletion strains, locus YDR137W, strain rgp1, stronger effect = lower value 1.08 | S. cerevisiae deletion strains, locus YDR159W, strain sac3, stronger effect = lower value 0.94 | S. cerevisiae deletion strains, locus YDR195W, strain ref2 0.973 | S. cerevisiae deletion strains, locus YDR297W, strain sur2, stronger effect = lower value 1 | S. cerevisiae deletion strains, locus YDR334W, strain swr1, stronger effect = lower value 1.01 | S. cerevisiae deletion strains, locus YDR335W, strain msn5, stronger effect = lower value 1.01 | S. cerevisiae deletion strains, locus YDR392W, strain spt3, stronger effect = lower value 1.03 | S. cerevisiae deletion strains, locus YEL003W, strain gim4, stronger effect = lower value 0.996 | S. cerevisiae deletion strains, locus YEL037C, strain rad23, stronger effect = lower value 1.01 | S. cerevisiae deletion strains, locus YEL061C, strain CIN8 (second series), stronger effect = lower value 1 | S. cerevisiae deletion strains, locus YER015W, strain faa2, stronger effect = lower value 1.01 | S. cerevisiae deletion strains, locus YER016W, strain bim1, stronger effect = lower value 1.05 | S. cerevisiae deletion strains, locus YER111C, strain swi4, stronger effect = lower value 1.03 | S. cerevisiae deletion strains, locus YER155C, strain BEM2 (second series), stronger effect = lower value 1.11 | S. cerevisiae deletion strains, locus YFR010W, strain ubp6, stronger effect = lower value 0.974 | S. cerevisiae deletion strains, locus YGL167C, strain pmr1, stronger effect = lower value 1.01 | S. cerevisiae deletion strains, locus YGL173C, strain kem1, stronger effect = lower value 1.01 | S. cerevisiae deletion strains, locus YGL227W, strain vid30, stronger effect = lower value 1.01 | S. cerevisiae deletion strains, locus YGL240W, strain doc1, stronger effect = lower value 0.993 | S. cerevisiae deletion strains, locus YGL253W, strain hxk2, stronger effect = lower value 0.981 | S. cerevisiae deletion strains, locus YHR013C, strain ard1, stronger effect = lower value 1.02 | S. cerevisiae deletion strains, locus YHR027C, strain rpn1, stronger effect = lower value 1.01 | [1] 1.07 | S. cerevisiae deletion strains, locus YHR079C, strain IRE1, stronger effect = lower value 1.07 | S. cerevisiae deletion strains, locus YHR142W, strain chs7, stronger effect = lower value 0.988 | S. cerevisiae deletion strains, locus YJL092W, strain hpr5, stronger effect = lower value 1.01 | S. cerevisiae deletion strains, locus YJL095W, strain BCK1 (second series), stronger effect = lower value 1.04 | S. cerevisiae deletion strains, locus YJL095W, strain BCK1, stronger effect = lower value 1.02 | S. cerevisiae deletion strains, locus YJL115W, strain asf1, stronger effect = lower value 1.01 | S. cerevisiae deletion strains, locus YJL129C, strain trk1, stronger effect = lower value 0.982 | S. cerevisiae deletion strains, locus YJL154C, strain vps35, stronger effect = lower value 1.01 | S. cerevisiae deletion strains, locus YJL164C, strain tpk1, stronger effect = lower value 0.995 | S. cerevisiae deletion strains, locus YJL166W, strain qcr8, stronger effect = lower value 1.03 | [2] 1 | S. cerevisiae deletion strains, locus YJR066W, strain TOR1, stronger effect = lower value 0.99 | S. cerevisiae deletion strains, locus YKL160W, strain elf1, stronger effect = lower value 1.06 | S. cerevisiae deletion strains, locus YKR026C, strain gcn3, stronger effect = lower value 1.01 | S. cerevisiae deletion strains, locus YKR091W, strain srl3, stronger effect = lower value 1.01 | S. cerevisiae deletion strains, locus YLL001W, strain dnm1, stronger effect = lower value 0.96 | S. cerevisiae deletion strains, locus YLL026W, stronger effect = lower value 1.01 | S. cerevisiae deletion strains, locus YLL041C, strain sdh2, stronger effect = lower value 1.03 | S. cerevisiae deletion strains, locus YLR027C, strain aat2, stronger effect = lower value 1.01 | S. cerevisiae deletion strains, locus YLR113W, strain HOG1, stronger effect = lower value 0.977 | S. cerevisiae deletion strains, locus YLR221C, strain rsa3, stronger effect = lower value 0.96 | S. cerevisiae deletion strains, locus YLR258W, strain gsy2, stronger effect = lower value 1.03 | S. cerevisiae deletion strains, locus YLR262C, strain YPT6 (second series), stronger effect = lower value 1.01 | S. cerevisiae deletion strains, locus YLR320W, strain mms22, stronger effect = lower value 0.971 | S. cerevisiae deletion strains, locus YLR342W, strain FKS1, stronger effect = lower value 1.03 | S. cerevisiae deletion strains, locus YLR357W, strain rsc2, stronger effect = lower value 1.04 | S. cerevisiae deletion strains, locus YLR370C, strain arc18, stronger effect = lower value 1.03 | S. cerevisiae deletion strains, locus YLR384C, strain iki3, stronger effect = lower value 1.03 | S. cerevisiae deletion strains, locus YML120C, strain ndi1, stronger effect = lower value 0.969 | S. cerevisiae deletion strains, locus YMR058W, strain fet3, stronger effect = lower value 1.04 | S. cerevisiae deletion strains, locus YMR125W, strain sto1, stronger effect = lower value 1.04 | S. cerevisiae deletion strains, locus YMR129W, stronger effect = lower value 1.02 | S. cerevisiae deletion strains, locus YMR205C, strain PFK2, stronger effect = lower value 1.01 | S. cerevisiae deletion strains, locus YMR231W, strain pep5, stronger effect = lower value 1 | S. cerevisiae deletion strains, locus YNL071W, strain lat1, stronger effect = lower value 1.02 | S. cerevisiae deletion strains, locus YNL183C, strain NPR1, stronger effect = lower value 0.946 | S. cerevisiae deletion strains, locus YNL209W, strain ssb2, stronger effect = lower value 1.02 | S. cerevisiae deletion strains, locus YNL248C, strain rpa49, stronger effect = lower value 1.04 | S. cerevisiae deletion strains, locus YNL322C, strain KRE1 (second series), stronger effect = lower value 1.04 | S. cerevisiae deletion strains, locus YNR049C, strain mso1, stronger effect = lower value 0.998 | S. cerevisiae deletion strains, locus YOR001W, strain rrp6, stronger effect = lower value 0.943 | S. cerevisiae deletion strains, locus YOR070C, strain gyp1, stronger effect = lower value 1.03 | S. cerevisiae deletion strains, locus YOR080W, strain dia2, stronger effect = lower value 1.01 | S. cerevisiae deletion strains, locus YOR083W, strain WHI5, stronger effect = lower value 0.992 | S. cerevisiae deletion strains, locus YOR106W, strain vam3, stronger effect = lower value 1.02 | S. cerevisiae deletion strains, locus YOR231W, strain MKK1, stronger effect = lower value 1.04 | S. cerevisiae deletion strains, locus YOR265W, strain rbl2, stronger effect = lower value 1.01 | S. cerevisiae deletion strains, locus YOR270C, strain vph1, stronger effect = lower value 0.864 | S. cerevisiae deletion strains, locus YOR290C, strain snf2, stronger effect = lower value 1.05 | S. cerevisiae deletion strains, locus YPL051W, strain arl3, stronger effect = lower value 1.04 | S. cerevisiae deletion strains, locus YPL078C, strain atp4, stronger effect = lower value 1.04 | S. cerevisiae deletion strains, locus YPL106C, strain sse1, stronger effect = lower value 1.06 | S. cerevisiae deletion strains, locus YPL240C, strain hsp82, stronger effect = lower value 1.01 | S. cerevisiae deletion strains, locus YPL256C, strain CLN2, stronger effect = lower value 1.08

COC(=O)c1c(C)[nH]c(C)c1C(C)=O
inactive: S. cerevisiae deletion strains, locus YAL013W, strain DEP1, stronger effect = lower value 1.03 | S. cerevisiae deletion strains, locus YBR229C, strain ROT2, stronger effect = lower value 1.01 | S. cerevisiae deletion strains, locus YDL101C, strain DUN1, stronger effect = lower value 0.968 | S. cerevisiae deletion strains, locus YDR150W, strain NUM1, stronger effect = lower value 1.01 | S. cerevisiae deletion strains, locus YEL061C, strain CIN8, stronger effect = lower value 1.01 | S. cerevisiae deletion strains, locus YGR078C, strain PAC10, stronger effect = lower value 1.03 | [1] 1.05 | S. cerevisiae deletion strains, locus YHR087W, strain rtc3, stronger effect = lower value 1.03 | [2] 0.995 | S. cerevisiae deletion strains, locus YJR043C, strain POL32, stronger effect = lower value 0.976 | S. cerevisiae deletion strains, locus YJR075W, strain HOC1, stronger effect = lower value 0.999 | S. cerevisiae deletion strains, locus YKL190W, strain CNB1, stronger effect = lower value 1.01 | S. cerevisiae deletion strains, locus YLR039C, strain RIC1, stronger effect = lower value 1.07 | S. cerevisiae deletion strains, locus YLR058C, strain SHM2 (second series), stronger effect = lower value 1 | S. cerevisiae deletion strains, locus YLR085C, strain ARP6, stronger effect = lower value 1.18 | S. cerevisiae deletion strains, locus YLR262C, strain YPT6, stronger effect = lower value 1.02 | S. cerevisiae deletion strains, locus YML094W, strain GIM5, stronger effect = lower value 1.04 | S. cerevisiae deletion strains, locus YMR219W, strain ESC1, stronger effect = lower value 1.01 | S. cerevisiae deletion strains, locus YMR263W, strain SAP30, stronger effect = lower value 1 | S. cerevisiae deletion strains, locus YMR307W, strain GAS1, stronger effect = lower value 1.03 | S. cerevisiae deletion strains, locus YNL153C, strain GIM3, stronger effect = lower value 0.994 | S. cerevisiae deletion strains, locus YNL298W, strain CLA4 (second series), stronger effect = lower value 1.01 | S. cerevisiae deletion strains, locus YNL322C, strain KRE1, stronger effect = lower value 1.01 | S. cerevisiae deletion strains, locus YNR030W, strain Alg12, stronger effect = lower value 1.04 | S. cerevisiae deletion strains, locus YPL055C, strain LGE1, stronger effect = lower value 1.05 | S. cerevisiae deletion strains, locus YPL241C, strain CIN2, stronger effect = lower value 1.08 | S. cerevisiae strains, strain wild type, stronger effect = lower value 1.01
active: S. cerevisiae deletion strains, locus YPR135W, strain CTF4, stronger effect = lower value 1.36 [resistant]
